In ChEMBL document CHEMBL3988442, “University of Dundee, Small-Polar-MMV Screening Library” (2021):
Screen size: about 48,000 compounds; about 13,000 (27%) showed an effect of 50% or more. This is one part of the list.

System: Wolbachia pipientis
Test: Anti-Wolbachia Cell-Based Screen
Type: functional
Parameters: scale not given: in the data most compounds retested in dose-response had high values
Details: 5 µM

SMILES | Percent Effect [%]
Cc1noc2ncc(C(=O)NCC3CCN(C(C)C)C3)cc12 (centres undefined) | -9.955
Cc1ccc(S(=O)(=O)NC2CCC(=O)NC2)cc1Br (centres undefined) | -11.56
CN(C)C(C(=O)N1CCN(CCn2cccc2)CC1)c1cccc(F)c1 (centres undefined) | -3.926
CN(CCc1cnn(C)c1)C(=O)CN1C(=O)OC[C@@H]1c1ccccc1 | -15.8
CCC(C(=O)NCc1cc(N2CCOCC2)ncn1)n1cccn1 (centres undefined) | -0.1761
COc1ccc(-c2nc(CNCCn3cccn3)cs2)cc1 | 30.25
Cc1ccc(C(C)NC(=O)CNCCn2cccn2)cc1C (centres undefined) | 67.97
CC(C)Nc1nc(N2CCCC2)nc2c1CN(c1ncc(F)cn1)CC2 | 118.9
O=C(c1cc2c(s1)CCC2)N1CCC(c2ccncc2)CC1 | 202.7
O=C(Cc1cn2ccccc2n1)N1CCCC(n2ccnc2)C1 (centres undefined) | 115.6
CCn1ccnc1CN(C)C1CCCN(Cc2ccccc2F)C1 (centres undefined) | -12.96
COc1cc(CN(C)C(=O)NCCC2CCCO2)ccc1SC (centres undefined) | -4.598
Cc1nc(N(C)C)nc(-c2cccc(-c3ccn(CCCO)n3)c2)c1C | 91.5
COc1ccc(OCc2nc(C(=O)N3CCC(NC(C)=O)C3)co2)cc1 (centres undefined) | 5.881
CC1COc2ccccc2N1C(=O)c1ccnc(-n2cncn2)c1 (centres undefined) | -16.23
CC(NC(=O)N(C)Cc1cccc(OC(F)F)c1)c1nncn1C (centres undefined) | -22.06
CC[C@@H](CO)Nc1nccc(-c2c[nH]c3cc(C(=O)OC)ccc23)n1 | 73.76
c1cc(-c2cnccn2)cc(-c2ccn(CCCN3CCCCC3)n2)c1 | -2.928
Cc1noc2nc3c(c(C(=O)/N=c4\[nH]nc(C(C)C)s4)c12)CCC3 | 96.48
O=C(O)c1ccc2c(c1)C1(CCCCC1)CN2C(=O)c1ccnnc1 | -1.269
COc1ccccc1OCc1cc(C(=O)N2CCN[C@H](C)C2)n[nH]1 | 8.163
CN(CC(O)CO)C(=O)c1coc(COc2cccc(F)c2)n1 (centres undefined) | -18.15
CC(NC(=O)c1coc(COc2cccc(F)c2)n1)c1nnc(N)s1 (centres undefined) | -13.23
NC(=O)C1=NC2=NS(=O)(=O)c3ccccc3N2N1Cc1ccc(Br)cc1 | 9.157
CC(=O)N(Cc1ncc(C)o1)C1CCN(Cc2ccon2)C1 (centres undefined) | 139.3
CC(=O)N1CCC(c2nccnc2-c2ccc(F)cc2)CC1 | 97.61
CCNC(=O)c1cnc(Sc2nccn2C)c(Cl)c1 | -8.333

SMILES | Percent Effect [%]
Cc1cc(C)n(CC2CCCN2C(=O)CCCNc2ncccn2)n1 (centres undefined) | -5.56
c1ccc(-c2noc(CN3CCC(c4ccn[nH]4)CC3)n2)cc1 | 3.848
CN1CCC/C1=N\S(=O)(=O)c1ccc(NC(=O)c2ccsc2)cc1 | 106.5
Cc1cc(N(C)C)nc(N2CC(n3cccn3)C2)n1 | -0.4027
CCN1CCC2(CC1)CC(NC(=O)c1ccnnc1)c1ccccc12.O=C(O)C(F)(F)F (centres undefined) | -6.669
O=C([C@H](O)c1ccccc1)N1CCN(c2cccc(Cl)c2)C(=O)C1 | -7.931
Cc1ccc(-c2ncc(CN3CCOC(c4ccco4)C3)s2)o1 (centres undefined) | 2.096
CC(C)OCc1ccc(CNC(=O)NC2(CO)CCCC2)cc1 | 4.047
CC(C)c1nc(CN(C)C2CCN(CCc3ccncc3)C2)no1 (centres undefined) | 78.23
CN1CC(=O)N(C2CCNCC2)Cc2c(NCC(C)(C)C)ncnc21 | 106.7
COc1ncnc2c1CCN(Cc1nccs1)CC2.O=C(O)C(F)(F)F | 2.06
COc1ccc2c(c1)CCCN2C(=O)NCCc1cnn(C)c1 | -4.065
CCn1nc(CC(C)C)cc1C(=O)NCCS(=O)(=O)N(C)C | 162.2
Cc1ncc2c(n1)CN(CC1CCCCO1)CC2 (centres undefined) | 1.379
CC(=O)OCC1CCCCN1C(=O)c1ccc(Cn2ccnc2)o1 (centres undefined) | 0.6554
O=C(CCc1nnc2ccccn2c1=O)NCc1ccc2c(c1)OCO2 | 110.3
Cc1cc(=O)n2ncnc2n1CC(O)c1ccccc1 (centres undefined) | -22.33
CC(C)Cc1nnc(NCc2ccsc2)o1 | -5.765
CC(NC(=O)N1CCN(c2cccs2)CC1)c1ccc(C#N)cc1 (centres undefined) | -13.59
Cn1ncnc1CNC1CCCc2cc(F)ccc21 (centres undefined) | -3.531
CCCn1[nH]cc/c1=N\C(=O)CN1CCCC1Cn1nc(C)nc1C (centres undefined) | -1.859
O=C(NC[C@H]1OC[C@@H](NCc2ccccn2)[C@@H]1O)c1ccc(F)cc1 | 4.298
Cc1ccc(CN2C[C@H](C(=O)N3CCCCO3)[C@@H]3CCO[C@@H]3C2)o1.O=C(O)C(F)(F)F | -4.524
Cn1nc(Cn2cccn2)c2c1CN(C1CCOC1)C2.O=C(O)C(F)(F)F (centres undefined) | -10.84
O=C(NCC1CC1)[C@@H]1CC[C@@H]2[C@@H](CCN2Cc2ccc(F)c(F)c2)O1.O=C(O)C(F)(F)F | 110.1
CC(CNC(=O)NCc1ccc2c(c1)OCO2)CC1(C)OCCO1 (centres undefined) | -13.46
Cc1cc2c(=O)n(CCOCCO)cnc2s1 | -13.8
